Reference: PubChem BioAssay AID1220 (Sanford-Burnham Center for Chemical Genomics, 2008)
Among all 190,000 compounds or so, about 1,300 (0.68%) were called active. What follows is part of a selection rich in actives, with near analogues and random picks from the rest. Unmarked numbers belong to inactive results. Cut-off read from the data, not from the text of the source: active = inhibition above about 50%; inactive = the rest.

Biological target: Mannose-6-phosphate isomerase (Homo sapiens) (UniProt P34949)
Test: MPI inhibition at elevated mannose 6-phosphate – biochemical, fluorescence intensity, high mannose 6-phosphate, primary screen (AID 1220)
Conditions: recombinant PMI enzyme, coupled fluorescence intensity; at 20 µM; stronger effect = higher value

Mannose-6-phosphate isomerase (Homo sapiens), sequence (P34949 whole entry, looked up): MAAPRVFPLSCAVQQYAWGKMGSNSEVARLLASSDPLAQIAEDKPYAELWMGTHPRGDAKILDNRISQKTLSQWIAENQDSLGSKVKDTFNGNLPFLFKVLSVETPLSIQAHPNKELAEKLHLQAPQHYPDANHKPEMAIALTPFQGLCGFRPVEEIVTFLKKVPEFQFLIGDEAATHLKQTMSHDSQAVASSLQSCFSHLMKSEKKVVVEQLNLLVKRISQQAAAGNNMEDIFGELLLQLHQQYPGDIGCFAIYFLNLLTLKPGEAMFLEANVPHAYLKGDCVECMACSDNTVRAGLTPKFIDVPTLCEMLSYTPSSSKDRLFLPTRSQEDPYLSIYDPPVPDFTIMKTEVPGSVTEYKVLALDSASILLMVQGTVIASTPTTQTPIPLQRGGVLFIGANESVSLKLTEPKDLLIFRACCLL

Compound | inhibition
CC1CCN(C2(O)C(=O)Nc3ccc(Br)cc32)CC1 (stereo not given) | -1.3%
Cc1c(O)c(CN2CCCCC2)cc2c1oc(=O)c1ccccc12 | 1.8%
CCOC(=O)C1=C(C)NC(C)=C(C(=O)OCC)C1C(=O)OCC(=O)c1ccc2c(c1)OCCO2 | 14.5%
O=C(Oc1cccc2cccnc12)c1cccc([N+](=O)[O-])c1 | 44.3%
CCOC(=O)c1cc2c(ccn2C)n1Cc1ccccc1C | 22.3%
Cc1nc(C#N)c(N/N=C/c2cccc(Cl)c2)o1 | 12.6%
O=C(N/N=C\c1ccc(-c2ccccc2[N+](=O)[O-])o1)C1COc2cc3ccccc3cc2O1 (stereo not given) | 65.2% (active)
CC1(C)CC(=O)C(C=Nc2ccc3[nH]ncc3c2)=C(O)C1 | 38.6%
O=C(O)CNc1nc(Cl)ccc1[N+](=O)[O-] | 13.4%
COc1ccc(C(=S)Nc2ccc(C)cc2)cc1 | 3.8%
CN1CCN(c2ccccc2NC(=O)c2sc3ccccc3c2Cl)CC1 | 62.3% (active)
O=C1CCCC/C1=C\Nc1ccc(O)cc1 | 25%
Oc1c(CN2CCCCC2)cc(COCc2ccccc2)c2cccnc12 | 23.4%
Cc1cccc(OC(=O)CCN2C(=O)C3C4C=CC(C5CC45)C3C2=O)c1C (stereo not given) | -6.4%
CCN(CC)c1ccc(NC(=O)c2ccccc2F)cc1S(=O)(=O)Nc1ccccc1OC | -13.8%
Cc1nn(Cc2c(F)c(F)c(F)c(F)c2F)c(C)c1NC(=O)c1ccc(COc2cc(Cl)ccc2Cl)cc1 | 0.7%
CCOc1ccc(N2CSC3=C(C#N)C(c4ccco4)CC(=O)N3C2)cc1 (stereo not given) | -62.8%
C=CCn1c(O)c(CN2CCN(Cc3ccccc3)CC2)c(C)c(C#N)c1=O | 15.6%
Cc1onc(-c2c(Cl)cccc2Cl)c1C(=O)NCCCN1CCOCC1 | -0.3%
CC(C)OC(=O)c1cc2ccccc2[nH]1 | 7.4%
CCCCN(CC)CCNC(=O)CCC(=O)Nc1ccc2nc(N3CCN(C)CC3)cc(C)c2c1 | 58.2% (active)
CC1=CC(=O)C=C(C)C1=NOC(=O)/C=C\c1ccccc1 | 22%
CCN1C2=C(C(=O)CCC2)C(c2ccc(O)cc2)C2=C1CCCC2=O | -9.2%
CN(C)c1ccc(/C=N/Nc2cc(N3CCOCC3)nc(N3CCOCC3)n2)cc1 | 60.4% (active)
Cc1cc2nc(-c3ccc(SCC(=O)Nc4nccs4)nc3)[nH]c2cc1C | -0.3%

Compound | inhibition
O=[N+]([O-])c1cc(-c2n[nH]c(-c3ccccc3)n2)cc([N+](=O)[O-])c1 | -4.6%
COc1ccc(NC(=S)NC(C)Cc2cccs2)cc1 (stereo not given) | 3.7%
Cn1c(/C(C#N)=C/c2ccncc2)nc2ccccc21 | 30.7%
COc1cccc(OCC(=O)NNC(=S)Nc2ccc(Cl)cc2Cl)c1 | 3.7%
COc1cc(-c2nnc(COC(=O)c3cc(C)nc4ccc(C)cc34)o2)cc(OC)c1OC | 13%
COc1ccc(NC(=O)c2cc(S(=O)(=O)N3CCCCC3)ccc2N2CCCCC2)cn1 | 55.3% (active)
O=C(O)c1cccc(NS(=O)(=O)c2ccc(-c3ccc(S(=O)(=O)Nc4cccc(C(=O)O)c4)cc3)cc2)c1 | 53.1% (active)
CCOc1cc(NC(=S)NCCCN2CCOCC2)c(OCC)cc1NC(=O)c1ccc(C)cc1 | 52.6% (active)
O=C(CNc1ccccc1)NNC1=NCCC1 | 14.8%
CCCCN(CC)C(=O)Cc1ccc(Br)cc1 | 6.7%
CC1SC(c2ccc(Cl)cc2)NC1=O (stereo not given) | 7.4%
CCN(Cc1ccccc1)S(=O)(=O)c1cc(C(=O)c2c(N)n(C)c(=O)n(C)c2=O)ccc1OC | 0.7%
O=c1[nH]c2ccccc2c(O)c1-c1cc2ccccc2oc1=O | -2.4%
CC(=O)Nc1ccc(NS(=O)(=O)Cc2ccccc2)cc1 | 3.4%
COc1cc2c(C(=O)N3CCN(C)CC3)c(C)oc2cc1Br | 11.7%
O=C(Cc1ccccc1[N+](=O)[O-])Nc1ccc2c(c1)OCO2 | 0%
Cc1cccc(N=C2NC(=O)c3cc([N+](=O)[O-])ccc32)c1 | 0.2%
O=C(O)c1cccc(NS(=O)(=O)c2ccc(Cl)c(C(=O)O)c2)c1 | 1.9%
Cc1ccc(NC(=S)NC2CCN(Cc3ccccc3)CC2)cc1 | 8.2%
CCCN(CCC)C(=S)NC(=O)c1ccc(Cl)cc1Cl | 87.2% (active)
Cc1c(Nc2cc(N3CCCCCC3)c3nonc3c2[N+](=O)[O-])c(=O)n(-c2ccccc2)n1C | 51.5% (active)
Cc1cc(S(=O)(=O)NCC(C)C)ccc1OCC(=O)NCC1CCCO1 (stereo not given) | 15.5%
Cc1cccc(N)c1-c1c(C)cccc1N | 5.8%
O=C1Nc2c(Br)cc(Br)cc2C1(O)N1CCOCC1 (stereo not given) | 55.6% (active)
O=C(NCc1ccco1)/C(=C/C=C/c1ccccc1)NC(=O)c1ccco1 | 6%

Compound | inhibition
CCSc1nc2ccc(OC)cc2cc1C#N | 14.3%
O=C(Nc1ccccc1)C1=C[C@@H](c2ccc(Br)cc2)C[C@@H](OCCCCO)O1 | 12.2%
O=C(c1ccco1)N1CCN(C(c2ccc(F)cc2)c2nnnn2Cc2cccs2)CC1 (stereo not given) | -6%
Cc1nn(-c2cccc(Cl)c2)c(Cl)c1/C=N/NC(=O)c1cccnc1 | 55.5% (active)
CCN(CC)c1ccc(/C=N/Nc2cccc(C)c2)c(O)c1 | -62.5%
COc1ccc(CCN2C(=O)CC(NCc3ccc4c(c3)OCO4)C2=O)cc1OC (stereo not given) | 51% (active)
COc1ccccc1N=c1c2c([N+](=O)[O-])cc([N+](=O)[O-])cc2n(O)n1-c1ccccc1OC | -1.7%
COc1cc(CN2CCN(C(=O)CC(C)C)CC2)cc(OC)c1O | 55.5% (active)
CN=c1scc(-c2cccs2)n1/N=C/c1ccc(O)c(O)c1O | 34.6%
Cc1cccc(CCN(CC(=O)NC2CCCCC2)C(=O)c2csnn2)c1 | -6%
CCOC(=O)c1cc2c(ccn2C)n1CC(=O)N(C)C | 44.7%
c1ccc(CCn2nnnc2C(c2cccnc2)N2CCN(c3nc4ccccc4s3)CC2)cc1 (stereo not given) | 15.2%
CC(NC(=O)c1cc(-c2ccc(Br)cc2)on1)c1ccccc1 (stereo not given) | -3.3%
Cc1cc(N)n2ncc(-c3ccc(F)cc3)c2n1 | 6.9%
Cc1nnc(NC(=O)Oc2ccccc2)s1 | 4.4%
Cc1cc(-c2[nH]nc3c2C(c2ccc(Cl)cc2)C(C#N)=C(N)O3)c(C)s1 (stereo not given) | 26.2%
CCN(CC)C(=S)SCC(=O)c1ccccc1 | 7.7%
O=S(=O)(Nc1ccccc1O)c1cccc2cccnc12 | 11.7%
CC(=O)N(C)c1ccc(NC(=S)Nc2ccccc2)cc1 | 2.5%
CCOC(=O)C(NC(=O)Nc1ccc(C(N)=O)cc1)(c1ccccc1)C(F)(F)F (stereo not given) | -6.9%
O=C(CCCN1C(=O)c2ccccc2C1=O)Nc1c2c(nc3c1CCC3)CCC2 | -20.1%
CCN(CCn1cccn1)C(=O)CCc1nnc(-c2ccc3c(c2)OCO3)o1 | 5.8%
CCOC(=O)c1c(OCC)[nH]c2ccc(O)cc12 | -2.7%
O=C(c1ccc(C(=O)N2CCOCC2)s1)N1CCOCC1 | -3.8%
COc1ccc(NC(=O)/C=C/c2ccc3c(c2)OCO3)cc1 | 8.9%

Compound | inhibition
CC1(C)CC(=O)C(C2c3ccccc3Oc3ccccc32)C(=O)C1 | 52.9% (active)
COCCCNC(=O)CCCCCNS(=O)(=O)c1ccc(Br)cc1 | -6.2%
CCC(=O)c1ccc(OCC(O)CN2CCOCC2)cc1 (stereo not given) | 6.8%
CCOC(=O)/C(=N\O)C1=NC(C)(C)Cc2ccccc21 | -11.3%
COc1ccc(/C=N/c2oc(C)c(C)c2C#N)c(OC)c1 | 51.5% (active)
C=CCNc1nc(N2CCCCC2)c(C#N)c2c1CN(Cc1ccccc1)CC2 | 55.6% (active)
COc1cc(/C=N/NC(=O)[C@H](Cc2c[nH]c3ccccc23)NC(=O)OCC(C)C)cc([N+](=O)[O-])c1O | 14.5%
CCOC(=O)/C(C#N)=C1/C(=O)N(Cc2ccccc2)c2ccccc21 | 66.7% (active)
COc1cc(/C=C2\SC(c3ccc(C)cc3)=NC2=O)cc(OC)c1O | 26.7%
COc1ccc(S(=O)(=O)c2ccc(OC)cc2)cc1 | 6.7%
CCOC(=O)C1=C(c2ccccc2)Nc2ncnn2C1c1cc(OC)ccc1OC (stereo not given) | 7.8%
CC1OC(Nc2ccc(N=Nc3ccccc3)cc2)C(O)C(O)C1O (stereo not given) | 8.3%
Nc1nc(-c2ccco2)nc(N2CCCCC2)n1 | 2.4%
CN(Cc1ccccc1)C(=O)CC(c1ccccc1)c1cc(Cl)ccc1O (stereo not given) | 4.5%
CC(C)CC1(C)NC(=O)N(CC(=O)NC(=O)Nc2ccc3c(c2)OCCO3)C1=O (stereo not given) | 7%
CC(C)CN(Cc1c(O)ccc2ccccc12)CC(C)C | 68.8% (active)
Cn1cccc1C(=O)C(=O)Nc1ccc(Cl)cc1 | -0.1%
CC(C)c1ccc(NC(=O)COc2ccccn2)cc1 | 4.4%
Oc1ccc(N=Cc2ccc(OCc3ccccc3)cc2)cc1 | 58.5% (active)
CCOC(=O)C1Sc2[nH]c(=O)sc2C(c2ccc(Cl)cc2)C1C(=O)OCC (stereo not given) | -88.8%
O=C(NC(=S)Nc1cccc2cccnc12)c1ccccc1 | 10%
Cc1cnc(NC(=O)CC2CCCC2)s1 | -13.1%
CC(=O)Nc1ccc(S(=O)(=O)N=S(C)(C)=O)cc1 | 15.7%
O=C(O)CCN1C(=O)/C(=C/c2ccc(-c3nc4ccccc4s3)o2)SC1=S | 54.7% (active)
Cc1ccc2c(c1)-c1ccccc1S(=O)(=O)N2 | -0.5%
